Sampled rows, rich in hits. Any-hit rate of the full collection: about 3.5%.
FBW7 activator: FBW7 E3 ligase activators, primary screen, biochemical, AlphaScreen, human. F-box/WD repeat-containing protein 7 (Homo sapiens), Q969H0. AlphaScreen FBW7–phospho-cyclin E peptide binding, activator screen. normalized activity (activation), % at 26.1 µM. hit rate 0.13% among 650,000; in the data active = normalized activity above about 1.9%;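 also: purified mutant Fbw7 with reduced substrate affinity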
Target sequence (Q969H0 whole entry, looked up): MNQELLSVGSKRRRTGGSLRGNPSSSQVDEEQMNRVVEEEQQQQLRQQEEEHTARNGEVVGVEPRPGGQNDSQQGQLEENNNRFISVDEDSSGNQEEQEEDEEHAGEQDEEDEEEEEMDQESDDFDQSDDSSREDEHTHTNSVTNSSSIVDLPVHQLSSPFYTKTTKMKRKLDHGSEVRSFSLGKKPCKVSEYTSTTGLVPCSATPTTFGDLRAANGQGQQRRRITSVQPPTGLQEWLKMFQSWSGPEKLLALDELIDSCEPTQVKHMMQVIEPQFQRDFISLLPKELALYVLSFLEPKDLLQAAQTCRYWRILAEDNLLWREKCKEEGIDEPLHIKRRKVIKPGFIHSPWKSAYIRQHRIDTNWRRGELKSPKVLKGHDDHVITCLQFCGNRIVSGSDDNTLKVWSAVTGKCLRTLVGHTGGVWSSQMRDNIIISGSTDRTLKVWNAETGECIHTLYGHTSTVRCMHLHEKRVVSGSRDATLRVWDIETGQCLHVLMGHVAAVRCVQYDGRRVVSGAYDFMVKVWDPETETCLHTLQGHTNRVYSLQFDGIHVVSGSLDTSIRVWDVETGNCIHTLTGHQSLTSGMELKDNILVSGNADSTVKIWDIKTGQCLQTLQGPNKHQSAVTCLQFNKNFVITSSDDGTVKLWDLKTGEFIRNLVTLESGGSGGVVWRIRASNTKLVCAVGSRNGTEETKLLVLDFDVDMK
MITF primary: MITF inhibitors, primary screen, biochemical, AlphaScreen, human | AlphaScreen MITF homodimerization, bead proximity signal | inhibition, % at 2.6 µM | hit rate 0.91% among 650,000; in the data active = inhibition above about 50%;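 also: 0% = vehicle wells with protein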
GPR151 ag: activators of human GPR151, primary screen, cell-based, PathHunter beta-arrestin, luminescence. PathHunter beta-arrestin GPR151 cells. G-protein coupled receptor 151 (Homo sapiens), Q8TDV0. AID 1508602, 2020. activation, % at 11.2 µM. hit rate 1% among 650,000; in the data active = activation above about 4.9%;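 also: 0% = median of compound wells and 100% = cells with positive control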
TEAD-YAP inh: TEAD-YAP interaction inhibition, primary screen, TEAD-YAP interaction inhibitor project, luminescence, HEK-TIYL cells; TEAD-Gal4/YAP UAS-luciferase luminescence; inhibition, % at 9.12 µM; hit rate 1.4% among 640,000; in the data active = inhibition above about 32%;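 also: 0% = median of test compound wells and 100% = reference inhibitor wells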
* = called active by the depositor.

SMILES	FBW7 activator	MITF primary	GPR151 ag	TEAD-YAP inh
N#CC1=C(SCC(=O)Nc2ccccc2)NC(=O)CC1c1ccccc1 (stereo not given)	0	-14	-1	32*
Cc1ccc(-n2c(-c3ccccc3)c[n+]3c2CCCCC3)cc1	0	13	-1	59*
CC(Oc1cccc(Cl)c1)C(=O)Nc1cccc(F)c1 (stereo not given)	0	20	0	2
CC(=O)Nc1ccc2nc(-c3cc(C)ccc3C)[nH]c2c1	1	16	-1	46*
COc1ccc(N2CCN(Cc3cccs3)CC2)cc1	-1	55*	1	0
O=C(O)C1Nc2c(I)cccc2C2C=CCC12 (stereo not given)	-1	83*	0	7
Cc1nn(C)cc1C(=O)NCc1ccccc1Cl	0	7	1	6
O=C(c1ccccc1)N(O)CC(O)COc1ccccc1 (stereo not given)	0	20	0	4
Cc1csc(NC(=O)CSc2nnc(-c3ccccn3)n2-c2ccccc2Cl)n1	0	-3	0	62*
O=C(c1cc(-c2cccs2)n(CC(=O)N2CCCc3ccccc32)n1)N1CCOCC1	0	-5	0	51*
O=c1c2cnn(-c3ccccc3)c2nnn1Cc1cccnc1	1.9*	14	0	1
O=C(O)/C=C\C(=O)Nc1ccc(Cl)c(Cl)c1	0	19	0	1
CC12C=CC(C)(O1)C1C(=O)N(c3ccccc3)C(=O)C12 (stereo not given)	0	-7	1	0
CC(=O)NC(c1ccc2c(c1)OCO2)c1cc([N+](=O)[O-])c2cccnc2c1O (stereo not given)	-1	68*	0	-3
COc1cc2nc(Nc3ccnn3C)nc(Nc3cc(OC)c(OC)c(OC)c3)c2cc1OC	0	8	1	64*
Cc1ccc(C)c(OCCn2cc(/C=C3/C(=N)N4N=C(C5CCCCC5)SC4=NC3=O)c3ccccc32)c1	0	4	1	12
O=C(COc1ccc(Cl)cc1Cl)Nc1ccc(NC(=O)c2ccco2)c(Cl)c1	0	-2	0	-17
O=C(N/N=C/c1c(O)ccc2ccccc12)c1ccc(F)cc1	0	14	-1	76*
COC(=O)C1=CN(Cc2ccc(F)cc2)C=C(C(=O)OC)C1c1ccccc1Cl	2	-1	0	-4
CC1C(=O)C(=O)/C(=C\c2ccccc2)C1=O (stereo not given)	0	82*	1	0
CCN(CC)C(=O)C1CCCN(c2nc3ncnc(Nc4ccc(N5CCOCC5)cc4)c3[nH]2)C1 (stereo not given)	0	-4	-3	44*
Cc1nc(SCc2nc3ccccc3[nH]2)c2ccccc2n1	0	-14	3	3
Cc1ccc(CNC2CCN(Cc3ccccc3)CC2)o1	0	23	0	1
Cc1nn(-c2nc3ccccc3[nH]2)c(=O)c2ccccc12	0	2	-9	97*
COc1cc(/C=C2/SC(=S)N(C)C2=O)ccc1OCC(=O)O	0	13	0	0
SMILES	FBW7 activator	MITF primary	GPR151 ag	TEAD-YAP inh
CC(=O)Nc1cccc(-c2nc(-c3ccccc3)nc3ccccc23)c1	1.9*	15	1	5
CCOc1cc(/C=C2\N=C(c3cccc(C)c3)OC2=O)ccc1OC(C)=O	0	1	0	2
O=C1C(Nc2ccc(O)cc2)=C/C(=N/S(=O)(=O)c2cccs2)c2ccccc21	-1	29	-2	97*
O=C(NCC(O)c1ccc(Cl)cc1)c1cc(-c2ccc3[nH]ncc3c2)c[nH]c1=O (stereo not given)	0	12	0	3
CCC(=O)NCc1nnc(SCc2ccc(F)cc2)n1C	0	7	-1	10
Cc1ccc(NC(=O)N(Cc2cc3cc4c(cc3[nH]c2=O)OCCO4)CC2CCCO2)cc1 (stereo not given)	0	8	1	55*
Cc1ccc2nc(C3C(=O)c4ccccc4C3=O)ccc2c1	0	4	3	54*
Clc1cnc(Nc2ccc(-n3cnc(N4CCOCC4)n3)cc2)nc1-c1cn[nH]c1	0	0	-1	55*
Cc1ccccc1-n1ncc(C(C)NC(=O)c2cccc(N3CCNC3=O)c2)c1C (stereo not given)	0	6	0	-18
CCN1C(=O)S/C(=C/c2cc(C)n(-c3ccccn3)c2C)C1=O	0	10	1	69*
O=C(NCCOc1ccccc1)c1cccc(Nc2ccc(N3CCOCC3)cc2)n1	0	1	4	47*
COc1ccc(Cc2nnc(Nc3ccccc3C)[nH]c2=O)cc1	0	12	-1	7
CCOC(=O)c1ccc(-n2c(-c3ccccc3)cc(/C=C3\C(C)=C(C#N)c4nc(N)c(C#N)c(C)c43)c2-c2ccccc2)cc1	0	-11	0	1
Cc1nn2c(=O)/c(=C/c3cn(-c4ccccc4)nc3-c3ccc(OC(C)C)cc3)sc2nc1=O	0	-6	2	11
COc1cccc(/C=N/NC(=O)c2cc(-c3ccc(C)cc3)n[nH]2)c1O	0	62*	-1	79*
Cc1ccc(NC(=O)c2cc(S(=O)(=O)NCCC3=CCCCC3)ccc2F)cc1F	1	16	-3	34*
CC1CCCC(NC(=O)c2ccc3c(=O)n(CCc4ccccc4)c(=S)[nH]c3c2)C1C (stereo not given)	0	21	1	-4
O=[N+]([O-])c1cccc(CN2CCN(S(=O)(=O)Cc3ccccc3)CC2)c1	0	31	4	17
O=C(NC1CCCCCC1)c1cccc2[nH]ncc12	0	5	-5	84*
COC(=O)c1ccccc1N=Cc1c(O)n(-c2ccccc2)c(=S)[nH]c1=O	0	-18	-1	1
O=C(CN1CCCC1)Nc1ccccc1N1CCOCC1	0	34	-1	0
CCCn1c(N)c(C(=O)CN(CC)Cc2nc3ccccc3c(=O)[nH]2)c(=O)[nH]c1=O	0	6	1	-3
O=CNc1cccc2c1sc1nc[nH]c(=O)c12	0	8	2	53*
Cc1cccc(Nc2nc(N3CCOCC3)c3ccccc3n2)c1	0	-9	1	38*
COCCN1CCN(C(=O)CCc2nnc(CCc3c[nH]c4ccccc34)o2)CC1	0	15	-1	-2
SMILES	FBW7 activator	MITF primary	GPR151 ag	TEAD-YAP inh
COc1ccc(CNC(=O)c2ccc(OC(C)C)cc2)cc1	0	5	-1	-37
COc1ccccc1-n1c(CNC(=O)c2ccc(S(=O)(=O)N(C)C)cc2)nnc1SCC(=O)Nc1ccccc1F	0	-9	-1	-5
O=C(NC1CCCCCCC1)c1ccc2nc3ccccc3c(=O)n2c1	0	-10	0	-31
CCOc1ccc(/C(O)=C2\C(=O)C(=O)N(CCN3CCOCC3)C2c2ccc(OC)c(OC)c2)c(C)c1 (stereo not given)	0	3	1	2
COc1cc(C2Nc3ccc(C(=O)c4ccccc4)cc3NC3=C2C(=O)CC(c2ccccc2)C3)ccc1O (stereo not given)	0	10	0	9
COc1ccc(Cc2nnc(Nc3cccc(OC)c3)[nH]c2=O)cc1	0	14	-1	57*

Screens (PubChem)
